Laboratory results from PubChem BioAssay AID1159580 (chemical genetic matrix, 2015).
Where “and” joins values, the source holds several entries; their conditions need not be identical. Identical values can stand only once. Out of some 5,500 compounds screened, about 2,000 (36%) were called active. About 18% were inconclusive and are not listed. Rule as the data show it: active = normalized growth mostly below about 0.91 (no sharp cut-off); inconclusive = no clear call, values can overlap the other calls; inactive = mostly above about 0.92. Some of the results follow.

Assay: chemical genetic growth profiling, strain panel (AID 1159580);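 also: tested at 20 µM; growth read once vehicle control cultures reached saturation at 30 °C; 1 = growth at the plate median or of vehicle wells; lower values mean less growth of the strain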
Settings: S. cerevisiae deletion strains, growth OD

Measured: normalized growth

Clc1ccc(COC(Cn2ccnc2)c2ccc(Cl)cc2Cl)cc1 (stereo not given)
active: locus YAL013W, strain DEP1, stronger effect = lower value 0.0557 | locus YAL021C, strain ccr4, stronger effect = lower value 0.0668 | locus YAL026C, strain drs2, stronger effect = lower value 0.0618 | locus YAL030W, strain snc1, stronger effect = lower value 0.0554 | locus YBL061C, strain skt5, stronger effect = lower value 0.0644 | locus YBR009C, strain hhf1, stronger effect = lower value 0.0597 | locus YBR021W, strain FUR4, stronger effect = lower value 0.086 | locus YBR023C, strain chs3, stronger effect = lower value 0.0622 | locus YBR171W, strain sec66, stronger effect = lower value 0.0758 | locus YBR229C, strain ROT2, stronger effect = lower value 0.0463 | locus YBR231C, strain swc5, stronger effect = lower value 0.0645 | locus YBR279W, strain paf1, stronger effect = lower value 0.0619 | locus YCL011C, strain gbp2, stronger effect = lower value 0.0566 | locus YCL016C, strain dcc1, stronger effect = lower value 0.0644 | locus YCL029C, strain bik1, stronger effect = lower value 0.06 | locus YCL061C, strain MRC1, stronger effect = lower value 0.0624 | locus YCL069W, strain vba3, stronger effect = lower value 0.0606 | locus YCR088W, strain abp1, stronger effect = lower value 0.0621 | locus YDL005C, strain med2, stronger effect = lower value 0.0718 | locus YDL035C, strain GPR1, stronger effect = lower value 0.0503 | locus YDL040C, strain nat1, stronger effect = lower value 0.0573 | locus YDL074C, strain BRE1, stronger effect = lower value 0.0774 | locus YDL101C, strain DUN1, stronger effect = lower value 0.055 | locus YDL134C, strain PPH21, stronger effect = lower value 0.0501 | locus YDL185W, strain tfp1, stronger effect = lower value 0.0607 | locus YDL192W, strain arf1, stronger effect = lower value 0.0606 | locus YDR001C, strain nth1, stronger effect = lower value 0.0586 | locus YDR069C, strain doa4, stronger effect = lower value 0.0605 | locus YDR101C, strain arx1, stronger effect = lower value 0.0571 | locus YDR137W, strain rgp1, stronger effect = lower value 0.093 | locus YDR150W, strain NUM1, stronger effect = lower value 0.055 | locus YDR159W, strain sac3, stronger effect = lower value 0.0898 | locus YDR162C, strain NBP2, stronger effect = lower value 0.0476 | locus YDR195W, strain ref2 0.131 | locus YDR297W, strain sur2, stronger effect = lower value 0.0541 | locus YDR318W, strain mcm21, stronger effect = lower value 0.061 | locus YDR334W, strain swr1, stronger effect = lower value 0.0622 | locus YDR335W, strain msn5, stronger effect = lower value 0.0604 | locus YDR388W, stronger effect = lower value 0.0583 | locus YDR392W, strain spt3, stronger effect = lower value 0.0764 | locus YDR502C, strain sam2, stronger effect = lower value 0.0603 | locus YEL003W, strain gim4, stronger effect = lower value 0.0531 | locus YEL037C, strain rad23, stronger effect = lower value 0.0573 | locus YEL061C, strain CIN8 (second series), stronger effect = lower value 0.0612 | locus YEL061C, strain CIN8, stronger effect = lower value 0.0491 | locus YER015W, strain faa2, stronger effect = lower value 0.0598 | locus YER016W, strain bim1, stronger effect = lower value 0.0634 | locus YER110C, stronger effect = lower value 0.0724 | locus YER111C, strain swi4, stronger effect = lower value 0.0738 | locus YER155C, strain BEM2 (second series), stronger effect = lower value 0.0963 | locus YER155C, strain BEM2, stronger effect = lower value 0.0618 | locus YER167W, strain BCK2, stronger effect = lower value 0.0498 | locus YFR010W, strain ubp6, stronger effect = lower value 0.0675 | locus YGL078C, strain dbp3, stronger effect = lower value 0.0728 | locus YGL086W, strain mad1, stronger effect = lower value 0.0553 | locus YGL167C, strain pmr1, stronger effect = lower value 0.0771 | locus YGL173C, strain kem1, stronger effect = lower value 0.0703 | locus YGL227W, strain vid30, stronger effect = lower value 0.0629 | locus YGL240W, strain doc1, stronger effect = lower value 0.089 | locus YGL248W, strain PDE1, stronger effect = lower value 0.046 | locus YGL253W, strain hxk2, stronger effect = lower value 0.0531 | locus YGR135W, strain pre9, stronger effect = lower value 0.0589 | locus YGR229C, strain SMI1, stronger effect = lower value 0.0609 | locus YGR252W, strain gcn5, stronger effect = lower value 0.114 | locus YHR013C, strain ard1, stronger effect = lower value 0.0983 | locus YHR027C, strain rpn1, stronger effect = lower value 0.0623 | locus YHR030C, strain SLT2, stronger effect = lower value 0.0501 and 0.104 | locus YHR079C, strain IRE1 (second series), stronger effect = lower value 0.058 | locus YHR079C, strain IRE1, stronger effect = lower value 0.114 | locus YHR094C, strain hxt1, stronger effect = lower value 0.0575 | locus YHR129C, strain ARP1, stronger effect = lower value 0.0576 | locus YHR142W, strain chs7, stronger effect = lower value 0.0716 | locus YHR200W, strain rpn10, stronger effect = lower value 0.0591 | locus YIL066C, strain RNR3, stronger effect = lower value 0.143 | locus YIL073C, strain SPO22, stronger effect = lower value 0.1 | locus YIL125W, strain kgd1, stronger effect = lower value 0.0707 | locus YIR030C, strain dcg1, stronger effect = lower value 0.0577 | locus YJL092W, strain hpr5, stronger effect = lower value 0.0592 | locus YJL095W, strain BCK1 (second series), stronger effect = lower value 0.0566 | locus YJL095W, strain BCK1, stronger effect = lower value 0.0581 and 0.1 | locus YJL115W, strain asf1, stronger effect = lower value 0.0714 | locus YJL129C, strain trk1, stronger effect = lower value 0.0943 | locus YJL134W, strain LCB3, stronger effect = lower value 0.048 | locus YJL154C, strain vps35, stronger effect = lower value 0.0599 | locus YJL164C, strain tpk1, stronger effect = lower value 0.0592 | locus YJL166W, strain qcr8, stronger effect = lower value 0.0601 | locus YJL168C, strain set2, stronger effect = lower value 0.0595 | locus YJL187C, strain SWE1 (second series), stronger effect = lower value 0.0469 | locus YJL187C, strain SWE1, stronger effect = lower value 0.058 | locus YJR043C, strain POL32, stronger effect = lower value 0.0638
